The values below come from PubChem BioAssay (Tox21).

Experiment [1] has as its target Nuclear receptor subfamily 1 group I member 2 (Homo sapiens) (UniProt O75469). Put plainly: Human pregnane X receptor (PXR) small molecule agonists, qHTS assay (AID 1346982). Further: nearly all actives have a fitted effect of over 35% in size. Further: potency means the concentration at half of the fitted maximal effect. A digest of the protocol:
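Luciferase signal from ONE-Glo (30 min, room temperature) measured activation of hPXR-driven CYP3A4 reporter expression in PXR-Luc HepG2 cells treated with compounds for 24 hr at 37 C.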

Experiment [2] addresses Nuclear receptor subfamily 1 group I member 2 (Rattus norvegicus) (UniProt Q9R1A7). Put plainly: Rat pregnane X receptor (rPXR) activation by small molecules, qHTS assay (AID 1346983). Further: nearly all actives have a fitted effect of over 20% in size. The settings on record: rPXR luciferase reporter cells, One-Glo luminescence, 24 h; stronger effect = higher value. In short, it runs like this: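 Cell-based rPXR luciferase reporter assay, 2,000 cells per well, rested 5hr at 37 C before compound addition in DMSO, then 24 hr at 37 C. One-Glo reagent was added and luminescence read after 30 min at room temperature.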
For orientation: Quantitative high-throughput screening tests each substance at several concentrations.

For experiment [3], the target named is Nuclear receptor subfamily 1 group I member 2 (Homo sapiens) (UniProt O75469). Put plainly: CYP3A4 induction through human pregnane X receptor (PXR) by small molecules, qHTS assay (AID 1346984). Further: nearly all actives have a fitted effect of over 40% in size. A digest of the protocol: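 Luminescence readout: luciferase signal after One-Glo (30 min, room temperature), following 3 h at 37C with 3uM final Luciferin-IPA P450 substrate. Cells were DPX-2 (HepG2, PXR/CYP3A4-luc co-transfected) dosed for 24 h.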

Experiment [4] has the same target. Put plainly: Human pregnane X receptor (PXR) activation by small molecules, qHTS assay (AID 1346985). Further: nearly all actives have a fitted effect of over 40% in size. In short, it runs like this: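 DPX-2 cells (HepG2 co-transfected with a PXR response element and a CYP3A4-promoter luciferase construct) were seeded at 2,000 per well, rested 5 hr at 37C, then exposed to DMSO-dissolved compounds for 24 hr. Activation was read as luciferase luminescence.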

The target of experiment [5] is Cytochrome P450 2D6 (Homo sapiens) (UniProt P10635). Put plainly: Cytochrome P450 Family 2 Subfamily D Member 6 (CYP2D6) small molecule antagonists: luciferase reporter qHTS assay (AID 1671196). Further: nearly all actives have a fitted effect of over 50% in size. Further: potency means the concentration at half of the fitted maximal effect. On activity change, negative = inhibition: series mostly up to about 120 µM. A digest of the protocol: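 Read-out is luminescence from luciferin formed by CYP2D6 turnover of a proluciferin substrate, recorded as relative luminescence units. Reactions ran 1 h at room temperature after NADPH regeneration solution was added.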
On the technique in general: A reporter such as luciferase makes a cellular process visible.

In experiment [6] the target is Cytochrome P450 2C19 (Homo sapiens) (UniProt P33261). Put plainly: Cytochrome P450 Family 2 Subfamily C Member 19 (CYP2C19) small molecule antagonists: luciferase reporter qHTS assay (AID 1671197). Further: nearly all actives have a fitted effect of over 65% in size. Further: potency means the concentration at half of the fitted maximal effect. On activity change, negative = inhibition: series mostly up to about 120 µM. A digest of the protocol: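 Light output is proportional to CYP2C19 activity: proluciferin substrate is converted to luciferin, then detected by a luciferin detection reagent that also stops the 1 h, 37C NADPH-driven reaction. Ketoconazole serves as positive control.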

The target in experiment [7] is Cytochrome P450 2C9 (Homo sapiens) (UniProt P11712). Put plainly: Cytochrome P450 Family 2 Subfamily C Member 9 (CYP2C9) small molecule antagonists: luciferase reporter qHTS assay (AID 1671198). Further: nearly all actives have a fitted effect of over 50% in size. Further: potency means the concentration at half of the fitted maximal effect. On activity change, negative = inhibition: series mostly up to about 120 µM. In short, it runs like this: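 CYP2C9 activity was measured with a P450-Glo proluciferin substrate. Enzyme–substrate mix was held with compound for 10 min at room temperature, then NADPH regeneration solution was added for 1 h at 37C. Luciferin product was read as luminescence.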

The target in experiment [8] is Voltage-gated inwardly rectifying potassium channel KCNH2 (Homo sapiens) (UniProt Q12809). Put plainly: Human Ether-a-go-go-Related Gene (hERG) channel small molecule antagonists: fluorescence cell-based qHTS assay (AID 1671200). Further: series mostly up to about 77 µM; nearly all actives have a fitted effect of over 50% in size. In short, it runs like this: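 Thallium flux as potassium surrogate: FluxOR II dye loaded 1 h at room temperature into hERG-expressing U2OS cells, then stimulus buffer added after 10 min. Kinetic 480 nm excitation/540 nm emission read, 2 min.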

Experiment [9] concerns the target Cytochrome P450 3A4 (Homo sapiens) (UniProt P08684). Put plainly: Cytochrome P450 Family 3 Subfamily A Member 4 (CYP3A4) small molecule antagonists: luciferase reporter qHTS assay (AID 1671201). Further: series mostly up to about 120 µM; nearly all actives have a fitted effect of over 50% in size. A digest of the protocol:
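Recombinant human CYP3A4 converts a proluciferin substrate to luciferin over 1 h at room temperature after NADPH regeneration solution is added (compound preincubated 10 min); detection reagent stops reaction, luminescence read 20 min later as relative units.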

The target in experiment [10] is Cytochrome P450 1A2 (Homo sapiens) (UniProt P05177). Put plainly: Cytochrome P450 Family 1 Subfamily A Member 2 (CYP1A2) small molecule antagonists: luciferase reporter qHTS assay (AID 1671199). Further: nearly all actives have a fitted effect of over 50% in size. Further: potency means the concentration at half of the fitted maximal effect. On activity change, negative = inhibition: series mostly up to about 120 µM. In short, it runs like this: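 P450-Glo CYP1A2, 1536-well qHTS: enzyme/proluciferin substrate + cpd (DMSO), 10 min RT; NADPH regen, 1 h RT; detection reagent, 20 min; luminescence, RLU.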

Records with an inconclusive call do not appear. A number with no mark means an inactive call. The source made the active and inactive calls. The call rests on the fitted dose curve; in most records, active means well fitted curve in the direction sought with a large enough effect in the repeat runs; inconclusive means weak or mixed curves; inactive means no such curve, though single readings can be large; an effect the other way counts as inactive or inconclusive. Positions of bridges follow the written chain, without caps; N, C: chain ends. Non-standard residues stand in square brackets, D forms with d. Residues, ends and D or L forms follow the SMILES beside them. hArg = N=C(N)NCCCC[C@H](N)C(=O)O; Mpa = O=C(O)CCS
On the % scale 0 is the no-effect control and ±100 the full control effect.

Chain of Voltage-gated inwardly rectifying potassium channel KCNH2 (Homo sapiens) (Q12809 whole entry, looked up): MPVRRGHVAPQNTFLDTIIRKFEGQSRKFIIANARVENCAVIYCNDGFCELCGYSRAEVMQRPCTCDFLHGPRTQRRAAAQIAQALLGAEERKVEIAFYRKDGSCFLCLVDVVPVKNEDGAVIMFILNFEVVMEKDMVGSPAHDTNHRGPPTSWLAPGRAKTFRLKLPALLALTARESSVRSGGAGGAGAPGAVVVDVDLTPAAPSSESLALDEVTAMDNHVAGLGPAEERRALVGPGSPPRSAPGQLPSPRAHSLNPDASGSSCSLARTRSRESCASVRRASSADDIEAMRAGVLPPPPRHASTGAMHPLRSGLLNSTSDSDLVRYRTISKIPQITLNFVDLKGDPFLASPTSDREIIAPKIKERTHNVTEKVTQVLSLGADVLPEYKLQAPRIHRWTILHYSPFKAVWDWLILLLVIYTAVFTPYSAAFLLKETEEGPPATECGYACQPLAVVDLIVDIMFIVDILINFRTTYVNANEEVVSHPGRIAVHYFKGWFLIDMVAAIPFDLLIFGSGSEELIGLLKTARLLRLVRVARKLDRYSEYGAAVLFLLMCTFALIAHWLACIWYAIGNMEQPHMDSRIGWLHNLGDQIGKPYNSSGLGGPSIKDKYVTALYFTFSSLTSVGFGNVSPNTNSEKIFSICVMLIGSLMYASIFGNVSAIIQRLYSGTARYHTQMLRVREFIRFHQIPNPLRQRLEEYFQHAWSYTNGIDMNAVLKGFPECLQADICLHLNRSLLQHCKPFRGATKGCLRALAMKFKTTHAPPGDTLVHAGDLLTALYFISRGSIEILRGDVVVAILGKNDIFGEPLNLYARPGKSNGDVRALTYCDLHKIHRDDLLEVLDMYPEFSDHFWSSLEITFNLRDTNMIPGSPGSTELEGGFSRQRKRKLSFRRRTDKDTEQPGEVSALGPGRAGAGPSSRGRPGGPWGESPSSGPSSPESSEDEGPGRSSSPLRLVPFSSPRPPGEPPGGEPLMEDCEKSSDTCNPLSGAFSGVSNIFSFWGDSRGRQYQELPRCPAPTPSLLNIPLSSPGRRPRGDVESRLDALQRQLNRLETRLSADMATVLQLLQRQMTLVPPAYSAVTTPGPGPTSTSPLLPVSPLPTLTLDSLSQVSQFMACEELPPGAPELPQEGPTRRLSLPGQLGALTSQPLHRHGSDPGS
Chain of Cytochrome P450 1A2 (Homo sapiens) (P05177 whole entry, looked up): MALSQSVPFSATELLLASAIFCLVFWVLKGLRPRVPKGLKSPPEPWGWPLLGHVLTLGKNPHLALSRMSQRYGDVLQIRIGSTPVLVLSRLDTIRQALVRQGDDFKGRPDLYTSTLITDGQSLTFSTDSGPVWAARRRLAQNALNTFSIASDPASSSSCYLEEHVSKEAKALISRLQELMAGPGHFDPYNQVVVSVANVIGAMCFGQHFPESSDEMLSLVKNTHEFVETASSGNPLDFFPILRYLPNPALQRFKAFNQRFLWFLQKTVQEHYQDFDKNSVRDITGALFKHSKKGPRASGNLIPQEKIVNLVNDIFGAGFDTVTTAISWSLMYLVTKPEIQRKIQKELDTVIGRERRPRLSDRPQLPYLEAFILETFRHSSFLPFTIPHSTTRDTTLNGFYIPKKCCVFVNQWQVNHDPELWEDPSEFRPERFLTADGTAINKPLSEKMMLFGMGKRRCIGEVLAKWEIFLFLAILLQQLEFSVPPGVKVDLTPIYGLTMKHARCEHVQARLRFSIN
Chain of Cytochrome P450 2C9 (Homo sapiens) (P11712 whole entry, looked up): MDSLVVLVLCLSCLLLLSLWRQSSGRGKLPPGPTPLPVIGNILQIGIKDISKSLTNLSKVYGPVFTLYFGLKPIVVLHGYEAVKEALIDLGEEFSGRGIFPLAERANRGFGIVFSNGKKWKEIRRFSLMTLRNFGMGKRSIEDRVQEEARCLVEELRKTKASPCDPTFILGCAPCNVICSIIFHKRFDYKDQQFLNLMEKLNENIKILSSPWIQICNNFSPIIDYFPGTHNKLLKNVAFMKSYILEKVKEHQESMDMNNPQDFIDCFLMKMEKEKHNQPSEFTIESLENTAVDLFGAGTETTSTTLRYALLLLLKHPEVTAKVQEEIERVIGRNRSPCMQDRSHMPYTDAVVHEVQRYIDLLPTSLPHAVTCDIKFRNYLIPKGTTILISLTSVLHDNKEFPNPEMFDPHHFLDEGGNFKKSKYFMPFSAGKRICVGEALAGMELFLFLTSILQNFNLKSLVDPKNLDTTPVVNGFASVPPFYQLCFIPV
Chain of Cytochrome P450 2D6 (Homo sapiens) (P10635 whole entry, looked up): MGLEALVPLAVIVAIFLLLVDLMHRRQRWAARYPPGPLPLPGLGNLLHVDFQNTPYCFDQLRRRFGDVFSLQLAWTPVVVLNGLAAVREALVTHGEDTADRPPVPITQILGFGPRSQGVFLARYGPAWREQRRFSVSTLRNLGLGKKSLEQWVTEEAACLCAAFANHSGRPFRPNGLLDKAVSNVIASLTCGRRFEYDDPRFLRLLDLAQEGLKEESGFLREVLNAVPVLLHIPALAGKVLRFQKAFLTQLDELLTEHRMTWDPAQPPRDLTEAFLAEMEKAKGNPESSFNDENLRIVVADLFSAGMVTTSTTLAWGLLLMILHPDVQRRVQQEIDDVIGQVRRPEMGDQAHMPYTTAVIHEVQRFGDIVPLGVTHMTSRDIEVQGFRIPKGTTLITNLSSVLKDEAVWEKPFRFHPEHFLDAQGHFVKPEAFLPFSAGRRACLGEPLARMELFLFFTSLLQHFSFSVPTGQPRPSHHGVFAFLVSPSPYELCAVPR
Chain of Cytochrome P450 2C19 (Homo sapiens) (P33261 whole entry, looked up): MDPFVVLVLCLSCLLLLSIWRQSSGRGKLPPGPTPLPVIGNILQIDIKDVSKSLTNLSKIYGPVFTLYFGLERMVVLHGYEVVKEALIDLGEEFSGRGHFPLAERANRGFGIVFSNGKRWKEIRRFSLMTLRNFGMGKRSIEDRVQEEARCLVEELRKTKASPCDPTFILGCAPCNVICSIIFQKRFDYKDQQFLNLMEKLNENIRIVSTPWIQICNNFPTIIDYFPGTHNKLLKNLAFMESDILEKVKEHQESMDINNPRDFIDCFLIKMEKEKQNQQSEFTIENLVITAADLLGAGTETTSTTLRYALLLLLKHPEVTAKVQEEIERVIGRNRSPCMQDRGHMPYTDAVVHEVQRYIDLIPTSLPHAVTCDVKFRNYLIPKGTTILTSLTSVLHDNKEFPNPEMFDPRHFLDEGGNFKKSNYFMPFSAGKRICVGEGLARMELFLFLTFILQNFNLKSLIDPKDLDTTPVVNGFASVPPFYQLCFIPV
Chain of Cytochrome P450 3A4 (Homo sapiens) (P08684 whole entry, looked up): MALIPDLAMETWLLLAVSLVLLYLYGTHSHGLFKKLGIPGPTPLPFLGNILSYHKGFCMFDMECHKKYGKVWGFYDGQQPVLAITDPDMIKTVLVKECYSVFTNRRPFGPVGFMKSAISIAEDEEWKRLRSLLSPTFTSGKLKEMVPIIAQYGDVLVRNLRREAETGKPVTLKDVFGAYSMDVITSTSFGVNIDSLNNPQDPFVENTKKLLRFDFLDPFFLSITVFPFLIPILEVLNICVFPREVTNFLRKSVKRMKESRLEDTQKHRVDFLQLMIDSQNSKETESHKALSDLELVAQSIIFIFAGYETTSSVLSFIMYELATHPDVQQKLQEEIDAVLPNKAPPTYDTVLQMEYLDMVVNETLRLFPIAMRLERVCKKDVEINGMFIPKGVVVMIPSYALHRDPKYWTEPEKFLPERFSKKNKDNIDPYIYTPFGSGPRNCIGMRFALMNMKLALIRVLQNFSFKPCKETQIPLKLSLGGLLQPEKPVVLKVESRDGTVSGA
Chain of Nuclear receptor subfamily 1 group I member 2 (Homo sapiens) (O75469 whole entry, looked up): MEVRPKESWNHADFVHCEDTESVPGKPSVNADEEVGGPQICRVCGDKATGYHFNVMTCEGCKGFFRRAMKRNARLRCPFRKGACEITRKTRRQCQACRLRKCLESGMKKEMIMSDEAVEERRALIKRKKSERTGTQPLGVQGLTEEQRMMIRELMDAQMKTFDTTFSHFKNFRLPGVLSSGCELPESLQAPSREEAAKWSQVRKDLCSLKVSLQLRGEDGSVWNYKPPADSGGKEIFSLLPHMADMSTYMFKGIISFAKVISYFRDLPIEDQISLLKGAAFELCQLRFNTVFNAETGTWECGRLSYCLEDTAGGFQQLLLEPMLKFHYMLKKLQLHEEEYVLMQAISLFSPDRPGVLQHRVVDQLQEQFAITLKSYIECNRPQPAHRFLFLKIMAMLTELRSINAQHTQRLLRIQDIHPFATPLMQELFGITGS
Chain of Nuclear receptor subfamily 1 group I member 2 (Rattus norvegicus) (Q9R1A7 whole entry, looked up): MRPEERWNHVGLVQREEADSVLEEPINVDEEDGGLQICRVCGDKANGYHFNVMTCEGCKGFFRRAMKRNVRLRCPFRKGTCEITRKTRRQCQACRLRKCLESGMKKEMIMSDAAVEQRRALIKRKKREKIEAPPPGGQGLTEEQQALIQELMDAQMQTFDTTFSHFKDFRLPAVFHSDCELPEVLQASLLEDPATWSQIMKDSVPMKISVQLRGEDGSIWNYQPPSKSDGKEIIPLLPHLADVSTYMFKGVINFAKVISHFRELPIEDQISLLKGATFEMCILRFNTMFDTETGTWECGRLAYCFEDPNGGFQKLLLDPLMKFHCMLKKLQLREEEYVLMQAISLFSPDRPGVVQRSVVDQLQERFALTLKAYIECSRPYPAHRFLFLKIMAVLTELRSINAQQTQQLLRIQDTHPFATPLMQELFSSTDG

As to `CC(C)=CCC[C@@](C)(O)[C@H]1CC=C(C)CC1`, the Potency in experiment [1] was 29.8 µM (active); in experiment [6], 8.71 µM (active); in experiment [7] it was 17.4 µM (active). The max activation in experiment [2] was 1.39%. Besides, the Potency entry in experiment [3], in experiment [4], in [5] and in experiment [8] was “inactive” each time.
As for `O=C(CN1CCNCC1)NC1CCCCC1`, the Potency entry in experiment [1], in [3], in experiment [4], in [5], in experiment [6] and in experiment [7] was “inactive” throughout. Moreover, the Potency result in [8] and in experiment [9] was “inactive” in each case. The max activation in [2] is -3.24%.
As to `c1ccc2c(CC3=NCCN3)cccc2c1`, the Potency entry in experiment [1], in [3], in experiment [4], in [6], in experiment [7] and in [10] was “inactive” in each case. Further, the Potency result in experiment [8] and in experiment [9] was “inactive” in each case. Besides, the max activation in [2] is 14.1%.
Regarding `O=S(=O)(O)c1ccc2c(N=Nc3ccc(S(=O)(=O)O)c4ccccc34)c(O)c(S(=O)(=O)O)cc2c1`, the activation in experiment [1] was 1.28% [at 8.39 µM]. Also, the max activation in experiment [2] is -9.86%. Further, the Potency result in experiment [3] and in [4] was “inactive” in each case. The activity change, negative = inhibition in experiment [5] is -11.1% [at 10.5 µM]; in experiment [6] it was -14.2% [at 10.5 µM]; in experiment [7] it was -3.9% [at 10.5 µM]; in [10], -17.3% [at 10.5 µM]; in experiment [8], 1.92% [at 6.97 µM]; in experiment [9], 1.51% [at 10.5 µM].
Take `O=C(NCN1CCOCC1)c1cnccn1`: the Potency entry in [1], in experiment [3], in [4], in [5], in [6] and in [7] was “inactive” in each case. In addition, the Potency entry in experiment [10], in experiment [8] and in experiment [9] was “inactive” in each case. Also, the max activation in [2] is -1.75%.
Turning to `NC(=O)[C@@H]1CSSCCC(=O)N[C@@H](CCCCN=C(N)N)C(=O)NCC(=O)N[C@@H](CC(=O)O)C(=O)N[C@@H](Cc2c[nH]c3ccccc23)C(=O)N2CCC[C@H]2C(=O)N1` ([Mpa][hArg]GDWPC-NH2; disulfide 1-7), the Potency entry in experiment [1], in [3], in experiment [4], in experiment [5], in experiment [6] and in [7] was “inactive” each time. In addition, the Potency result in experiment [10], in [8] and in [9] was “inactive” throughout. For the same compound, the max activation in experiment [2] is -0.95%.
Take `CC1(C)Oc2ccc(C#N)cc2[C@@H](N2CCCC2=O)[C@@H]1O`: the Potency result in experiment [1], in experiment [3], in experiment [4], in experiment [5], in experiment [6] and in experiment [8] was “inactive” each time. In addition, in experiment [9], the Potency result was “inactive”. Besides, the max activation in [2] was 0.645%.
For `NCc1ccc(S(N)(=O)=O)cc1`, the Potency result in [1], in [3], in experiment [4], in [5], in experiment [10] and in experiment [8] was “inactive” in each case. In addition, the Potency result in experiment [9] is “inactive”. In addition, in [2], the max activation was -0.0614%.
On to `O=C(Cn1ccnc1[N+](=O)[O-])NCc1ccccc1`, for which the Potency entry in experiment [1], in [3], in [4], in experiment [7], in experiment [8] and in experiment [9] was “inactive” throughout. Besides, in experiment [2], the max activation was -1.78%.
With `O=C(O)[C@H](O)c1ccccc1`, the Potency result in [1], in experiment [3], in [4], in [7], in experiment [10] and in [9] was “inactive” in each case. Also, the max activation in experiment [2] was -3.01%.
Take `O=NN(CCCl)C(=O)NC1CCCCC1`: the Potency entry in experiment [1], in [3], in experiment [4], in [5], in experiment [6] and in experiment [7] was “inactive” throughout. In addition, the Potency entry in experiment [10], in experiment [8] and in experiment [9] was “inactive” throughout. Moreover, the max activation in experiment [2] was -2.8%.
With `Cn1c(=O)c2[nH]c(Br)nc2n(C)c1=O`, the Potency result in experiment [1], in [3], in experiment [4], in [6], in [7] and in experiment [8] was “inactive” throughout. In experiment [9], the Potency entry is “inactive”. Also, in experiment [2], the max activation is -2.17%. Moreover, the Potency in experiment [10] was 24.5 µM (active).
`CN1C[C@@H]2C[C@H]1CN2c1cc2c(cc1F)c(=O)c(C(=O)O)cn2C1CC1`: the activation in experiment [1] is -18.6% [at 19 µM]. In experiment [2], the max activation was -1.05%. Further, the Potency entry in experiment [3] and in experiment [4] was “inactive” in each case. The activity change, negative = inhibition in experiment [5] is 4.43% [at 23.6 µM]; in experiment [6] it was 35.3% [at 23.6 µM]; in experiment [7], 8.53% [at 23.6 µM]; in [10], -8.84% [at 23.6 µM]; in [8], 0.182% [at 15.8 µM]; in experiment [9] it was 4.83% [at 23.6 µM].
For `CN(C)CC/C=C1/c2ccccc2COc2ccc(CC(=O)O)cc21`, the Potency entry in [1], in experiment [3], in [4], in experiment [5], in [6] and in experiment [7] was “inactive” throughout. Further, the Potency entry in experiment [10] and in experiment [9] was “inactive” each time. In addition, in experiment [2], the max activation was -3.17%.
As to `COc1ccc2c(c1)c1c3n2CCN(C)C3=NCC1`, the Potency entry in experiment [1], in experiment [3], in experiment [4], in experiment [6], in [7] and in [8] was “inactive” in each case. Moreover, the Potency entry in experiment [9] is “inactive”. Further, the max activation in [2] is 5.26%. The Potency in experiment [5] was 15.5 µM (active).
Take `CCCC(=O)Nc1ccc(OCC(O)CNC(C)C)c(C(C)=O)c1` (centres undefined): the Potency entry in experiment [1], in experiment [3], in experiment [4], in [6], in experiment [8] and in experiment [9] was “inactive” each time. In addition, in experiment [2], the max activation was -1.06%.
Take `C#CCN[C@@H]1CCc2ccccc21`: the Potency result in [1], in [3], in experiment [4], in experiment [6], in [7] and in [8] was “inactive” throughout. For the same compound, the Potency result in experiment [9] was “inactive”. The max activation in experiment [2] is -3.04%. Besides, the Potency in experiment [5] is 27.5 µM (active); in experiment [10] it was 5.12 µM (active).
Turning to `N#CCC(=O)NN`, the Potency entry in [1], in [3], in experiment [4], in [5], in experiment [7] and in [10] was “inactive” throughout. For the same compound, the Potency entry in experiment [8] and in experiment [9] was “inactive” in each case. Moreover, the max activation in experiment [2] is -4.95%.
